Source: PubChem BioAssay AID1851 (National Center for Advancing Translational Sciences (NCATS), 2009)
Several values for one entry are separate records, joined by “and”; a condition that tells them apart may be missing. Identical values can stand only once. Among all 16,000 compounds or so, about 5,700 (36%) were called active. Not shown: some 24% with an inconclusive outcome. This is one part of the list. Values without a mark were called inactive. Calls follow the shape of the dose curve; as a rule, active = well fitted curve in the direction sought with a large enough effect; inconclusive = small, poorly fitted or top-dose-only effect, or effect the other way; inactive = no such curve, though single readings can be large or run the other way.

The compounds below were run against Cytochrome P450 1A2 (Homo sapiens) (UniProt P05177) (assay: Cytochrome panel assay with activity outcomes). Details: recombinant CYP, pro-luciferin dealkylation, luminescence, p450-cyp1a2; series mostly up to 57.1 µM.
Chain of Cytochrome P450 1A2 (Homo sapiens) (P05177 whole entry, looked up): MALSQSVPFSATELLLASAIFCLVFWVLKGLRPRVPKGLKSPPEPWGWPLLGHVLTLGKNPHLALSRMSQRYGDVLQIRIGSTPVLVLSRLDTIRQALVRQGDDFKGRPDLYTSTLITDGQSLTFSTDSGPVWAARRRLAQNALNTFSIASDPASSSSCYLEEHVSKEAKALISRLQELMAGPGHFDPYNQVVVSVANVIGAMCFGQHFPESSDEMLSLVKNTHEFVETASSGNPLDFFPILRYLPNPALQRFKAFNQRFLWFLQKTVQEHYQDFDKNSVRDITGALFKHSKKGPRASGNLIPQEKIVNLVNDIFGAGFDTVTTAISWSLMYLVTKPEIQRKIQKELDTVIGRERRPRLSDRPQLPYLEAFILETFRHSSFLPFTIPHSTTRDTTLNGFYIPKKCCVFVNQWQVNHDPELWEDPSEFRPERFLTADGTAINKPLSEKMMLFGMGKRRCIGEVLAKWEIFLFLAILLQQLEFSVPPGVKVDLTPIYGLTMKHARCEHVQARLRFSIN
% is scaled to controls: 0 for no effect and ±100 for the full control effect.

| Structure (SMILES) | AC50 | activity, negative = inhibition |
| --- | --- | --- |
| CS(=O)(=O)N1CCC2(CCCN(c3ccncc3)C2)CC1 | inactive | – |
| CCOc1ccc(-c2nn(-c3ccccc3)cc2/C=C(\C#N)S(=O)(=O)c2ccccc2)cc1C | 1 µM (active) | – |
| CC(C)Cn1c(-c2ccc(Cl)cc2)cnc1SCC(=O)N1CCOCC1 | 12.6 µM (active) | – |
| CN(C)c1ncc2nc(-c3ccc(Cl)cc3)c(=O)n(Cc3ccc(F)cc3)c2n1 | 5.01 µM (active) | – |
| C/C(CCN1CCCc2nc(C)c(C)cc21)=N\O[C@@H](C)c1cn([C@H](CO)Cc2ccccc2)nn1 | – | -5.46% [at 11.4 µM] and -2.73% [at 11.4 µM] |
| NCCCCCCNS(=O)(=O)c1cccc2c(Cl)cccc12 | 7.94 µM (active) | – |
| O=C(c1cccc(F)c1)N1CCC2(CCCN(Cc3ccccc3)C2)CC1 | inactive | – |
| Nc1c2ccccc2nc2c(O)cccc12 | 6.31 µM (active) | – |
| CCCCC1(C)OC(=O)C(=Cc2ccc(N(CC)CC)cc2)C(=O)O1 (stereo not given) | 5.01 µM (active) | – |
| O=C(Oc1cccc(Br)c1)c1cccnc1 | 12.6 µM (active) | – |
| CN(Cc1ccco1)c1cc(-c2ccccc2Cl)ncn1 | 2.51 µM (active) | – |
| N#Cc1c(-c2ccccc2)cc(C2CC2)nc1SCC(=O)c1cccs1 | 0.562 µM (active) | – |
| Cc1ccc(CNC(=O)C2CC(c3ccccc3[N+](=O)[O-])=NO2)cc1 (stereo not given) | 5.01 µM (active) | – |
| N[C@@H](C(=O)O)c1ccc(C(=O)O)c(O)c1 | inactive | – |
| C=C(C)[C@@H]1CC=C(C(=O)O)CC1 | inactive | – |
| Cc1noc(C)c1-c1ccc2ncnc(NCc3cccs3)c2c1 | 0.398 µM (active) | – |
| Cn1cccc1C(=O)N1CCC2(CC1)CCN(c1ncccn1)CC2 | inactive | – |
| CN(C)c1ccc(/C=N\NC(=O)c2cnc3ccccc3c2)cc1 | 1.58 µM (active) | – |
| Cc1cc(Cl)ccc1OC(C)C(=O)Nc1ccc(S(=O)(=O)Nc2cnc3ccccc3n2)cc1 (stereo not given) | inactive | – |
| Cn1c(=O)c2c(nc(Cl)n2Cc2ccc(Cl)c(Cl)c2)n(C)c1=O | 12.6 µM (active) | – |
| COc1ccc2[nH]cc(CCNc3ncncc3-c3ccccc3C)c2c1 | 0.631 µM (active) | – |
| CS(=O)(=O)N1CCC2(CC1)CN(c1ccncc1)C2 | inactive | – |
| O=C(O)c1cccnc1C(=O)O | inactive | – |
| CCOC(=O)c1c(NC(=O)C2C3CCC(O3)C2C(=O)O)sc(C)c1-c1ccc(C)cc1 (stereo not given) | inactive | – |

| Structure (SMILES) | AC50 | activity, negative = inhibition |
| --- | --- | --- |
| Cc1noc(COc2ccc(OCc3nc(C)no3)cc2)n1 | inactive | – |
| OC(CCCN1CCCCC1)(c1ccccc1)c1ccccc1 | inactive | – |
| CCN(CC)C(=O)C(=O)N/N=C/c1cccc(Br)c1 | 10 µM (active) | – |
| N#Cc1cccc(NC(=O)N2CC[C@@]3(CCCNC3)C2)c1 | inactive | – |
| Cc1cc(C)n(-c2ccc(F)cc2)c(=O)c1C(=O)O | inactive | – |
| CC1(C)CC2(CC(c3cccs3)c3cc(Cl)c(O)cc3O2)NC(=S)N1 (stereo not given) | inactive | – |
| O=C1N=C(N2CCOCC2)S/C1=C\C=C/c1ccccc1 | 14.1 µM (active) | – |
| O=C(O)Cc1cc2ccccc2nc1C(=O)O | inactive | – |
| Cc1cccc(OCCCC(=O)Nc2ccccc2C(F)(F)F)c1 | 11.2 µM (active) | – |
| CC(C)(Oc1ccc(CCNC(=O)c2ccc(Cl)cc2)cc1)C(=O)O | inactive | – |
| c1csc(CNCCCN2CCOCC2)c1 | inactive | – |
| CCC(Sc1nc2cc3c(cc2c(=O)n1Cc1ccco1)OCO3)C(=O)Nc1ccccc1OC (stereo not given) | inactive | – |
| Cn1c(C(=O)NCC2CCCO2)cc2c(=O)n3ccccc3nc21 (stereo not given) | 2.24 µM (active) | – |
| CC1(C)CC(=O)C2=C(C1)Nc1cc3c(cc1C2c1ccc(F)cc1)OCO3 (stereo not given) | 6.31 µM (active) | – |
| COc1cccc(-c2cc(C(F)(F)F)nc(N3CCN(c4ccccc4)CC3)n2)c1 | 12.6 µM (active) | – |
| O=C1c2cccc3cccc(c23)C(=O)N1CC1CCN(CC(O)COc2ccc3ccccc3c2)CC1 (stereo not given) | 0.562 µM (active) | – |
| OCCNc1ncnc2nc[nH]c12 | – | -5.82% [at 11.4 µM] |
| CCC/C=C(\CCC)C(NS(=O)(=O)c1ccc(C(F)(F)F)cc1)c1ccc(-c2ccccc2)cc1 (stereo not given) | inactive | – |
| O=C(CN1C(=O)c2cccc3cccc(c23)C1=O)N1CCCCCC1 | 14.1 µM (active) | – |
| O=C(CN1CCN(CC(=O)Nc2ccccc2Cl)CC1)Nc1ccc2c(c1)OCCO2 | inactive | – |
| COc1ccc(-c2nc3cnc(N4CCNCC4)nc3n(Cc3ccc(F)cc3)c2=O)cc1 | inactive | – |
| O=C1[C@H]2[C@H]3[C@H](O)[C@H](O)C/C(=N/OC[C@@H](O)COCc4ccco4)[C@H]3CC[C@@H]2C(=O)N1C[C@@H]1CCCO1 | – | -17.3% [at 11.4 µM] |
| COc1ccc2[nH]c3c(NCCCN4CCCC4=O)ncnc3c2c1 | 11.2 µM (active) | – |
| COc1cccc(-c2nccc(NCc3ccc(OC)cc3OC)n2)c1 | 1 µM (active) | – |

| Structure (SMILES) | AC50 | activity, negative = inhibition |
| --- | --- | --- |
| Cc1nc(N=Nc2ccc(S(=O)(=O)O)cc2S(=O)(=O)O)c(COP(=O)(O)O)c(C=O)c1O | inactive | – |
| Cc1cc(C)c2cc(CN(Cc3nnnn3Cc3ccc(F)cc3)C3CCCC3)c(=O)[nH]c2c1 | 14.1 µM (active) | – |
| O=C(Nc1nnc(SCc2ccc(Cl)cc2Cl)s1)C1COc2ccccc2O1 (stereo not given) | inactive | – |
| O=C(c1csnn1)N1CCC2(CC1)CN(Cc1cc(C(F)(F)F)cc(C(F)(F)F)c1)C2 | inactive | – |
| NC1=C2NC=N[C@@H]2N(C/C=C\c2ccccc2)C=N1 | – | -12.4% [at 2.29 µM] |
| O=S(=O)(c1ccccc1)N1CCC[C@@]2(CCN(c3ccncc3)C2)C1 | inactive | – |
| N#Cc1c(-c2ccccc2)ccnc1Oc1ccccc1 | 1.12 µM (active) | – |
| C[C@@H]1O[C@H]2C3=C(C(=O)[C@H]4O[C@@H]4[C@H]3O)[C@@H]1[C@@H]1[C@@H](C)OC=C3[C@H](O)[C@H]4O[C@@H]4/C(=N\OCc4ccccc4)[C@]312 | – | -0.558% [at 11.4 µM] |
| Cc1nnc(SCC2=C(C(=O)O)N3C(=O)[C@@H](NC(=O)Cn4cnnn4)[C@@H]3SC2)s1 | inactive | – |
| O=C(c1cnccn1)N1CCC2(CCCN(c3ccccn3)C2)CC1 | inactive | – |
| CCC1(O)c2ccccc2-c2ncccc21 (stereo not given) | 14.1 µM (active) | – |
| CN1CCC2(CC1)CCN(C(=O)c1cc(C(F)(F)F)cc(C(F)(F)F)c1)CC2 | inactive | – |
| N[C@H](C(=O)N[C@@H]1C(=O)N2C(C(=O)O)=C(Cl)CS[C@@H]12)c1ccccc1 | inactive | – |
| CCCN1C(=O)C(NC(C)=O)c2cc(OC)ccc21 (stereo not given) | 7.08 µM (active) | – |
| COCC(=O)N1CCC2(CC1)CN(C(=O)Nc1cccc(C#N)c1)C2 | inactive | – |
| CCN(CC)CCOC(=O)c1c(C)n(C)c2ccc(OC)cc12 | 1.41 µM (active) | – |
| COc1cc(Br)c(C(C)NC(=O)c2cccc(Br)c2)cc1OC (stereo not given) | 12.6 µM (active) | – |
| COc1ccccc1CNc1cc(-c2c(C)noc2C)ncn1 | 5.01 µM (active) | – |
| COc1ccc(-c2cc(C(=O)Nc3nc4c(C)cccc4s3)c3ccccc3n2)cc1OC | inactive | – |
| COc1ccc(/C=C/C(=O)Nc2nc(C)cc(C)n2)cc1OC | 5.01 µM (active) | – |
| CC(C)NC(=O)N1CCCC2(CCN(C(=O)c3ccco3)CC2)C1 | inactive | – |
| CN1CCN(/C=N/C2=C(C#N)C(c3ccccc3)C3=C(CC(C)(C)CC3=O)O2)CC1 (stereo not given) | inactive | – |
| COc1cc(-c2ccc(N=Nc3ccc4c(S(=O)(=O)O)cc(S(=O)(=O)O)c(N)c4c3O)c(OC)c2)ccc1N=Nc1ccc2c(S(=O)(=O)O)cc(S(=O)(=O)O)c(N)c2c1O | 12.6 µM (active) | – |
| CCCC[C@@H]1C[C@H]1C(NC(=O)c1cccs1)c1ccccc1C(F)(F)F (stereo not given in full) | 6.31 µM (active) | – |

| Structure (SMILES) | AC50 | activity, negative = inhibition |
| --- | --- | --- |
| CC(NC(=O)CN1CCCC1)C12CC3CC(CC(C3)C1)C2 (stereo not given) | inactive | – |
| CCOC(=O)c1c(-c2ccccc2)csc1NC(=O)c1cccc(N2C(=O)CCC2=O)c1 | 8.91 µM (active) | – |
| O=C(Nc1cccc(F)c1)N1CC[C@@]2(CCCN(C(=O)c3cc(C(F)(F)F)cc(C(F)(F)F)c3)C2)C1 | inactive | – |
| COc1ccc(COC(=O)N/N=C2/C[C@@H](O)[C@@H](O)[C@@H]3[C@H]4C(=O)N(c5ccc(F)cc5F)C(=O)[C@@H]4CC[C@H]23)cc1 | – | -6.28% [at 11.4 µM] |
| Cc1cc(NC(=S)Nc2ccccc2)ccc1Br | 5.62 µM (active) | – |
| CCCN(CCC)CCc1cccc2c1CC(=O)N2 | inactive | – |
| CC(/C=N/NC(=O)Cc1cccs1)=C\c1ccco1 | 11.2 µM (active) | – |
| CC(C)COC[C@H](CN(Cc1ccccc1)c1ccccc1)N1CCCC1 | inactive | – |
| COc1ccc(NC(=O)c2ccc(-c3ccc(-c4noc(C)n4)cc3C)cc2)cc1N1CCN(C)CC1 | inactive | – |
| COc1ccc(CO/N=C/c2c(C)[nH]c(=O)[nH]c2=O)cc1 | 22.4 µM (active) | – |
| CCC(C)NCc1ccc(C(=O)OC)o1 (stereo not given) | inactive | – |
| CCN1C(=O)C=CC1=O | inactive | – |
| O=c1c2c(-c3ccc(Cl)cc3)csc2nc2n1CCC2 | 1.26 µM (active) | – |
| Cc1cccc(N(C)S(=O)(=O)c2ccc3[nH]c(=O)c(=O)[nH]c3c2)c1 | inactive | – |
| Cc1cc(=O)oc(C)c1C(=O)Nc1ccc(Cl)cn1 | inactive | – |
| Cc1cnc(C(=O)OCC(=O)NC(C)C)cn1 | inactive | – |
| CC[C@@H]1CN2CCc3cc(OC)c(OC)cc3[C@H]2C[C@@H]1C[C@H]1NCCc2cc(OC)c(OC)cc21 | inactive | – |
| C/C(CC/C(C)=N/O)=N/O | – | -12.6% [at 2.29 µM] |
| CO[C@@H]1COC(=O)C/C=C\[C@@H](C)COC(=O)[C@H](COCc2ccccc2)NC(=O)C/C=C\[C@H]1C | – | -7.1% [at 11.4 µM] |
| O=C(NCCc1ccc(Cl)cc1)C1CCN(S(=O)(=O)N2CCC3(CC2)OCCO3)CC1 | inactive | – |
| NC1=NC2(CCCCC2)N=C(Nc2ccc(F)cc2F)N1 | inactive | – |
| C#CCCCCCCCCCCCCCCCC(=O)O | 6.31 µM (active) | – |
| COC(=O)c1scc(C)c1NC(=O)Cc1ccccc1 | 12.6 µM (active) | – |
